Test results: PubChem BioAssay
Several values for one entry are separate records, joined by “and”; a condition that tells them apart may be missing. Equal entries are not always repeated. Records with an inconclusive call do not appear. Activity calls are given as the source filed them.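 Rule for the calls, unless noted: active = normalized viability below 100% at a tested concentration; inactive = the rest.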

Assays:
[1] = P. berghei load reduction in hepatocytes – cell-based, HepG2, luciferase luminescence, HepG2 viability, primary screen (AID 624349; in the data active = parasite load remaining mostly below about 12%, no sharp cut-off; inactive = mostly above about 10%;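 note: 100% = mean of DMSO negative control wells on the same plate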); settings: P. berghei liver stage in HepG2, luciferase luminescence, concentration not given here; parasite load remaining: stronger effect = lower value; viability: measured here: HepG2 viability without parasites
[2] = Wnt pathway potentiators raising nuclear beta-catenin – imaging, WNT3A-conditioned medium, mouse C2C12, NPC library, primary screen (AID 1117326; in the data active = nuclear beta-catenin stimulation mostly above about 4.2%, no sharp cut-off; inactive = mostly below about 10%); settings: stronger effect = higher value
[3] = stimulators of insulin release from INS-1E, primary screen, cell-based, 5 mM glucose, NPC library (AID 1117329;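 active = compound raises insulin release from rat beta cells at 5 mM glucose, no numeric limit stated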); settings: rat INS-1E insulin secretion, at 10 µM, stronger effect = higher value
[4] = growth inhibition of GSK3B-pretreated HCT116 cells – cell-based, CellTiter-Glo, 0.2 to 20 µM (AID 1117336;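 active = compounds lowering colon cancer cell viability after pretreatment blocking the GSK3B kinase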); settings: HCT116 viability after GSK3B inhibitor, at 20 µM, stronger effect = higher value
[5] = inhibition of endothelial tube formation, primary screen, imaging, VEGF stimulated, CD31 staining, tube area, NPC library (AID 1117340;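 active = compound that reduces growth-factor-driven endothelial tube area in a mixed cell culture, no cutoff stated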); settings: VEGF-stimulated ADSC/ECFC co-culture, at 10 µM, stronger effect = higher value
[6] = GLP1 release stimulators, primary, NCI-H716, NPC library (AID 1117341;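 active = compound raises GLP1 secretion from the human gut endocrine cells, with no numeric limit stated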); settings: NCI-H716 cells, at 10 µM, stronger effect = higher value
[7] = HCT116 colon cancer cell growth inhibition, primary screen, CellTiter-Glo luminescence, NPC library (AID 1117342;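 active = compounds that lower survival of HCT116 colon cancer cells in the luminescence readout, no numeric limit stated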); settings: at 20 µM (top of the series)
[8] = reduced SW480 viability measured with CellTiter-Glo, NPC library, primary (AID 1117343;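 active = compounds that lower viability of the colon cancer cells in the luminescence readout, with no numeric limit stated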); settings: CellTiter-Glo luminescence; at 20 µM (top of the series) unless noted
[9] = NPC library primary testing for decreased DLD-1 cell viability via CellTiter-Glo (AID 1117346;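 active = compounds that lower survival of DLD-1 colon cancer cells in the luminescence readout, no cutoff given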); settings: DLD-1 viability, CellTiter-Glo luminescence; at 20 µM (top of the series)
[10] = viability loss in pontine glioma line – cell-based, JHH-DIPG-1, MIPE4.0, CellTiter-Glo, qHTS, dose response (AID 1347062; cut-off not given, nearly all actives have AC50 up to about 27 µM); settings: JHH-DIPG-1 viability, CellTiter-Glo ATP luminescence
[11] = viability loss in pontine glioma line – cell-based, SU-DIPG-XXV, MIPE5.0, CellTiter-Glo, qHTS, dose response (AID 1347065; cut-off not given, nearly all actives have AC50 up to about 26 µM;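 note: cells exposed to compound for 48 hours before ATP readout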); settings: CellTiter-Glo ATP luminescence
[12] = growth inhibition of DIPG cells – cell-based, MIPE4.0 library, CellTiter-Glo luminescence, qHTS (AID 1347066; cut-off not given, nearly all actives have AC50 up to about 30 µM;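 note: cells exposed to compound for 48 hours before readout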); settings: SU-DIPG-VI viability, CellTiter-Glo ATP luminescence
[13] = JHH-DIPG-1 glioma cell viability, MIPE5.0 library, CellTiter-Glo luminescence, qHTS (AID 1347067; cut-off not given, nearly all actives have AC50 up to about 26 µM;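 note: cells exposed to compound for 48 hours before readout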); settings: JHH-DIPG-1 glioma viability, CellTiter-Glo ATP luminescence
[14] = growth inhibition of DIPG cells – cell-based, MIPE5.0 library, qHTS (AID 1347068; cut-off not given, nearly all actives have IC50 up to about 30 µM); settings: SU-DIPG-XXV viability
[15] = viability loss with induced miR-34 in A549 – imaging, A549 dox-inducible miR-34, nuclei and caspase counts, primary screen (AID 1347080;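 active = compounds whose cell count with miR-34 switched on is under 0.7 times the count with it off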); settings: A549 miR-34 inducible, Hoechst nuclei count, 48 h
[16] = MELAS cybrid and Rieske KO viability enhancers – cell-based, MELAS cybrids, Rieske KO mouse fibroblasts, CellTiter-Glo, primary screen (AID 1508586;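 active = mean z-score across replicates of 1.96 or higher in either the MELAS or the Rieske mutant cell line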;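 note: z relative to plate mean and SD of compound and empty wells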); settings: low glucose
[17] = galactose survival enhancers in mitochondrial complex I cybrids – cell-based, galactose medium, ATP luminescence, primary screen (AID 1645843;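 active = z-score of at least 1.8 in each of two replicates, scored against plate mean and spread of sample wells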;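 note: positive z means more ATP and so rescue of galactose-driven cybrid death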); settings: complex I mutant cybrid cells, 72 h, stronger effect = higher value
[18] = drug combination growth inhibition, ovarian cancer – cell-based, oncology-focused library, rucaparib conditional, profiling panel (AID 1508598); settings: patient-derived ovarian cancer cells, CellTiter-Glo viability, 144 h, stronger effect = lower value
[19] = viability loss in pontine glioma line – cell-based, SU-DIPG-IV, MIPE4.0, CellTiter-Glo, qHTS, dose response (AID 1347063; cut-off not given, nearly all actives have AC50 up to about 30 µM;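 note: compound exposure lasted 48 hours before the viability readout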); settings: CellTiter-Glo ATP luminescence
[20] = stronger effect = lower value, cell number ratio, induced over uninduced
[21] = measured here: relative caspase fold change +Dox/-Dox
[22] = measured here: total cells with miR-34 induction, stronger effect = lower value
[23] = measured here: total cells without miR-34 induction
[24] = MELAS cybrid survival, CellTiter-Glo 48 h, stronger effect = higher value
[25] = Rieske KO mouse fibroblast survival, CellTiter-Glo 72 h

O=P(O)(O)C(O)(Cn1ccnc1)P(=O)(O)O
1%: nuclear beta-catenin stimulation ([2]; stimulation, at 2 µM)
130%: viability [1]
1.6: fold change [15, 21]
-0.459 and -1.13: z-score [16, 25]
inactive: parasite load remaining [1] 30.2% | nuclear beta-catenin stimulation ([2]; at 10 µM) 0.4% | insulin secretion stimulation [3] 0.2% | viability decrease [4] -1.1% | tube area decrease [5] 8.6% | GLP1 secretion stimulation [6] -0.1% | inhibition of viability [7] 16.4% | viability decrease (inhibition) [8] 32.9% | viability decrease (inhibition) [9] 17.2% | outcome [10] | outcome [11] | outcome [12] | outcome [13] | outcome [14] | fold change [15, 20] 0.851 | z-score [16, 24] -0.129 and 0.228 | z-score [17] 0.405
9230: cell count [15, 22]
10900: cell count [15, 23]

CN(C)C(=O)COC(=O)Cc1ccc(OC(=O)c2ccc(N=C(N)N)cc2)cc1
8730: cell count [15, 23]
inactive: nuclear beta-catenin stimulation ([2]; at 10 µM) 1.4% | insulin secretion stimulation [3] -0.35% | viability decrease [4] 16.9% | tube area decrease [5] -11.6% | GLP1 secretion stimulation [6] -0.7% | inhibition of viability [7] 13.5% | viability decrease (inhibition) [8] -4.4% | viability decrease (inhibition) [9] 4.3% | outcome [10] | outcome [11] | outcome [13] | outcome [14] | fold change [15, 20] 0.981 | z-score [16, 24] -0.283
0.0145: z-score [16, 25]
0.433: fold change [15, 21]
0.4%: nuclear beta-catenin stimulation ([2]; stimulation, at 2 µM)
8560: cell count [15, 22]

Cc1ccc(Nc2nccc(N(C)c3ccc4c(C)n(C)nc4c3)n2)cc1S(N)(=O)=O
-0.2 and 1.1: z-score [16, 25]
active: tube area decrease [5] 97.1% | viability decrease (inhibition) [8] 69.3% | AC50 [11] 5.9 µM | AC50 [13] 18.6 µM | viability ([18]; at 0.000305 µM, OCI-C5x cells, with rucaparib 10 µM, 100% = cells with rucaparib alone) 96.4% | viability ([18]; at 0.000305 µM, OCI-C5x cells, without rucaparib) 95.3% | viability ([18]; at 0.000305 µM, OCI-P5x cells, with rucaparib 20 µM, 100% = cells with rucaparib alone) 99% | viability ([18]; at 0.00122 µM, OCI-P5x cells, without rucaparib) 99.5% | viability ([18]; at 0.00488 µM, OCI-C5x cells, without rucaparib) 98.4% | viability ([18]; at 0.00488 µM, OCI-P5x cells, without rucaparib) 99.3% | viability ([18]; at 0.0195 µM, OCI-C5x cells, with rucaparib 10 µM, 100% = cells with rucaparib alone) 98.1% | viability ([18]; at 0.0195 µM, OCI-P5x cells, with rucaparib 20 µM, 100% = cells with rucaparib alone) 97.8% | viability ([18]; at 0.0195 µM, OCI-P5x cells, without rucaparib) 98.3% | viability ([18]; at 0.0781 µM, OCI-P5x cells, with rucaparib 20 µM, 100% = cells with rucaparib alone) 97.9% | viability ([18]; at 0.0781 µM, OCI-P5x cells, without rucaparib) 95.6% | viability ([18]; at 0.313 µM, OCI-C5x cells, without rucaparib) 95.9% | viability ([18]; at 0.313 µM, OCI-P5x cells, without rucaparib) 90.2% | viability ([18]; at 1.25 µM, OCI-C5x cells, without rucaparib) 96.9% | viability ([18]; at 1.25 µM, OCI-P5x cells, with rucaparib 20 µM, 100% = cells with rucaparib alone) 87.9% | viability ([18]; at 1.25 µM, OCI-P5x cells, without rucaparib) 91.3% | viability ([18]; at 5 µM, OCI-P5x cells, with rucaparib 20 µM, 100% = cells with rucaparib alone) 86% | viability ([18]; at 5 µM, OCI-P5x cells, without rucaparib) 86%
1%: nuclear beta-catenin stimulation ([2]; stimulation, at 2 µM)
5260 and 7730: cell count [15, 23]
inactive: nuclear beta-catenin stimulation ([2]; at 10 µM) 5.9% | insulin secretion stimulation [3] 4.9% | viability decrease [4] 20.9% | GLP1 secretion stimulation [6] -3.5% | inhibition of viability [7] 48.8% | viability decrease (inhibition) [9] 14.5% | outcome [10] | outcome [12] | fold change [15, 20] 0.9 and 0.786 | z-score [16, 24] -0.327 and -0.404 | viability ([18]; at 0.000305 µM, OCI-P5x cells, without rucaparib) 100% | viability ([18]; at 0.00122 µM, OCI-C5x cells, with rucaparib 10 µM, 100% = cells with rucaparib alone) 104% | viability ([18]; at 0.00122 µM, OCI-C5x cells, without rucaparib) 106% | viability ([18]; at 0.00122 µM, OCI-P5x cells, with rucaparib 20 µM, 100% = cells with rucaparib alone) 105% | viability ([18]; at 0.00488 µM, OCI-C5x cells, with rucaparib 10 µM, 100% = cells with rucaparib alone) 104% | viability ([18]; at 0.00488 µM, OCI-P5x cells, with rucaparib 20 µM, 100% = cells with rucaparib alone) 100% | viability ([18]; at 0.0195 µM, OCI-C5x cells, without rucaparib) 100% | viability ([18]; at 0.0781 µM, OCI-C5x cells, with rucaparib 10 µM, 100% = cells with rucaparib alone) 103% | viability ([18]; at 0.0781 µM, OCI-C5x cells, without rucaparib) 102% | viability ([18]; at 0.313 µM, OCI-C5x cells, with rucaparib 10 µM, 100% = cells with rucaparib alone) 109% | viability ([18]; at 0.313 µM, OCI-P5x cells, with rucaparib 20 µM, 100% = cells with rucaparib alone) 100% | viability ([18]; at 1.25 µM, OCI-C5x cells, with rucaparib 10 µM, 100% = cells with rucaparib alone) 108% | viability ([18]; at 5 µM, OCI-C5x cells, with rucaparib 10 µM, 100% = cells with rucaparib alone) 112% | viability ([18]; at 5 µM, OCI-C5x cells, without rucaparib) 115%
1.31 and 0.946: fold change [15, 21]
4740 and 6080: cell count [15, 22]

O=C(Nc1ccc(S(=O)(=O)N2CCOCC2)cc1)c1cc(Cl)ccc1NS(=O)(=O)c1ccc(Cl)s1
-0.5%: nuclear beta-catenin stimulation ([2]; stimulation, at 2 µM)
inactive: nuclear beta-catenin stimulation ([2]; at 10 µM) 0.9% | insulin secretion stimulation [3] 3.7% | outcome [11] | outcome [13] | outcome [14]
active: viability decrease [4] 118% | tube area decrease [5] 100% | GLP1 secretion stimulation [6] 39.8% | inhibition of viability [7] 124% | viability decrease (inhibition) [8] 158% | viability decrease (inhibition) [9] 101%

COC(c1ccccc1)(c1ccccc1)[C@H](Oc1nc(C)cc(C)n1)C(=O)O
0%: nuclear beta-catenin stimulation ([2]; stimulation, at 2 µM)
inactive: nuclear beta-catenin stimulation ([2]; at 10 µM) -1.5% | insulin secretion stimulation [3] 4.3% | viability decrease [4] -12.3% | tube area decrease [5] 10.8% | GLP1 secretion stimulation [6] -5.9% | inhibition of viability [7] 6.7% | viability decrease (inhibition) [8] 9.7% | viability decrease (inhibition) [9] -0.4% | outcome [10] | outcome [19] | outcome [11] | outcome [12] | outcome [13] | outcome [14]

Cc1ccccc1C(=O)Nc1ccc(C(=O)N2CCCC(O)c3cc(Cl)ccc32)c(C)c1 (configuration not stated)
1.4%: nuclear beta-catenin stimulation ([2]; stimulation, at 2 µM)
active: viability decrease [4] 52.2%
8090 and 8960: cell count [15, 22]
inactive: nuclear beta-catenin stimulation ([2]; at 10 µM) 3.2% | insulin secretion stimulation [3] 0.15% | tube area decrease [5] 3.5% | GLP1 secretion stimulation [6] 2% | inhibition of viability [7] 38.9% | viability decrease (inhibition) [8] 15.2% | viability decrease (inhibition) [9] 21.9% | outcome [19] | outcome [11] | outcome [12] | outcome [13] | outcome [14] | fold change [15, 20] 0.834 and 0.856 | z-score [16, 24] 0.131 and -0.387 | z-score [17] 0.835
9700 and 10500: cell count [15, 23]
-0.17 and 0.558: z-score [16, 25]
0.412 and 0.955: fold change [15, 21]

O=c1cc(O)c(Cl)c[nH]1
inactive: nuclear beta-catenin stimulation ([2]; at 10 µM) -0.6% | insulin secretion stimulation [3] -1.9% | viability decrease [4] 28% | tube area decrease [5] -18.9% | GLP1 secretion stimulation [6] -0.1% | inhibition of viability [7] 27.8% | viability decrease (inhibition) [9] 12.9% | outcome [11] | outcome [12] | outcome [13] | outcome [14] | fold change [15, 20] 0.957 | z-score [16, 24] -0.106
-0.13: z-score [16, 25]
1.21: fold change [15, 21]
active: viability decrease (inhibition) [8] 54.6%
-0.5%: nuclear beta-catenin stimulation ([2]; stimulation, at 2 µM)
8010: cell count [15, 22]
8380: cell count [15, 23]

CC(C)OC(=O)OCOP(=O)(CO[C@H](C)Cn1cnc2c(N)ncnc21)OCOC(=O)OC(C)C
3%: nuclear beta-catenin stimulation ([2]; stimulation, at 2 µM)
inactive: nuclear beta-catenin stimulation ([2]; at 10 µM) 6.3% | insulin secretion stimulation [3] 13.8% | viability decrease [4] 2.2% | GLP1 secretion stimulation [6] -1.8% | inhibition of viability [7] 32.1% | viability decrease (inhibition) [8] 22.7% | viability decrease (inhibition) [9] 47.8% | outcome [10] | outcome [19] | outcome [12]
active: tube area decrease [5] 65.2%
